# Shown are actives, neighbours in structure and some others; about 3.9% of the full set was active somewhere.
# BoNT F protease – BoNT F light chain protease inhibition. Multiplex microsphere protease cleavage assay, flow cytometry. inhibition, % at 10 µM. actives 0.22% (n = 360,000). AID 588497; in the data active means inhibition above about 35%, passing the limit was not always enough; inconclusive means no clear call, values can overlap the other calls; further: plate controls were buffer without enzyme for full effect and enzyme alone for no effect
# BH1578 lux ind – inducers of Vibrio cholerae quorum light production without autoinducers; V. cholerae BH1578 lux reporter, luminescence, 6 h; activation, % at 18.7 µM; actives 0.16% (n = 350,000); AID 588436; in the data active means activation mostly above about 9.7%, no sharp cut-off; inconclusive means no clear call, values can overlap the other calls; inactive means mostly below about 3.7%
# BoNT-A LC inh2 – blocks Botulinum neurotoxin A light chain protease; multiplex microsphere protease substrate cleavage, flow cytometry; inhibition, % at 10 µM; actives 0.17% (n = 360,000); further: plate controls were buffer without enzyme for full effect and enzyme alone for no effect
# Anthrax LF inh2 – inhibitors of Bacillus anthracis lethal factor protease. P15917. multiplex microsphere protease cleavage assay, LF. actives 0.12% (n = 360,000). inhibition, % at 10 µM; further: plate controls were buffer without enzyme for full effect and enzyme alone for no effect
# MazEF act – increases E. coli MazEF RNase cleavage of RNA. P0AE70. FAM/BHQ RNA-DNA oligo cleavage fluorescence, 5 h. activation, % at 20 µM. actives 0.32% (n = 350,000); in the data active means activation above about 50%
# Target sequence (P0AE70 whole entry, looked up): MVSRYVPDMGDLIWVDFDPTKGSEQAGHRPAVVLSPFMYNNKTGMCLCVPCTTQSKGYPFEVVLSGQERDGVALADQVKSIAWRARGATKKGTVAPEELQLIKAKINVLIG
# Bead autofluor – compound fluorescence in toxin protease inhibitor counterscreen | compound autofluorescence counterscreen, microsphere flow cytometry; hits give high values | actives 3.1% (n = 360,000) | AID 624483 | fluorescence intensity (no concentration beside the values); in the data active means fluorescence intensity above about 16000; inconclusive means no clear call, values can overlap the other calls
# * hit, by the source's call; i = inactive; ? = inconclusive; . = not tested or not shown; + = active, no number. Unless noted, no stated cut-off is given here; in the data, active means inhibition above about 30%; inconclusive means no clear call, values can overlap the other calls; inactive means below that.
SMILES,BoNT F protease,BH1578 lux ind,BoNT-A LC inh2,Anthrax LF inh2,MazEF act,Bead autofluor
COc1ccc(N2C(=O)CC(N3CCN(c4ccc(S(C)(=O)=O)cc4)CC3)C2=O)cc1 (centres undefined),-1,2,2,-1,4,18815*
COc1ccccc1-n1nnnc1SCC(=O)Nc1ccccc1,-19,i,0,-9,15,3478
Cc1ccc2cc(C(c3nnnn3C3CCCC3)N(Cc3ccco3)Cc3cccs3)c(=O)[nH]c2c1 (centres undefined),-5,i,-2,-3,-22,24754*
CCOC(=O)Cc1cc(=O)[nH]c(/N=C(\N)Nc2ccc(C)c(C)c2)n1,1,i,0,2,1,4193
COc1ccccc1-c1cc(C(=O)Nc2ccc(F)cc2F)no1,5,0,5,-6,-6,20081*
COc1ccc(C2C(C#N)=C(N)Oc3cc(C)[nH]c(=O)c32)cc1OC (centres undefined),3,3,0,-3,-23,4182
N[C@@H](Cc1ccccc1)c1nnc(SCc2ccccc2Cl)o1,-5,-4,?,1,-2,19863*
CN1CCN(c2ccc3c(c2)OC[C@@H](Cc2ccccc2)NS3(=O)=O)CC1,4,.,0,-3,.,4247
CC(C)c1cc(Br)ccc1OCCN1C(=O)NC(C)(C)C1=O,-4,i,-1,1,-18,4450
COc1cccc(NC(=O)COC(=O)c2c3c(nc4ccccc24)CCC(C)C3)c1 (centres undefined),0,0,4,0,-3,19387*
CCc1nnc(NC(=O)C2CCC(CNc3c(N4CCC(C)CC4)c(=O)c3=O)CC2)s1 (centres undefined),-3,0,-2,5,4,6711
O=C(Cc1cn(-c2ccccc2)nc1-c1ccccc1)N1CCCCC1,11,i,-2,1,9,3787
COCCn1c(SCC(=O)OC(C)C)nnc1-c1ccccc1,-3,i,-3,-7,0,24184*
Cc1ccccc1C(=O)NC1CCCCCCC1,30,-2,0,-2,10,3657
OCCSc1ncnc2c1oc1ccccc12,-4,i,0,7,-6,2567
Cc1ccc(NC(=O)COC(=O)Cn2c(C)csc2=O)cc1C,-9,-2,-3,-6,-1,17233*
O=C(NCCN1CCOCC1)c1cc(-c2ccc(Br)cc2)on1,-7,0,-1,-2,-7,10811
CC1CCCCN1S(=O)(=O)c1ccc(NC(=O)CSc2nnnn2C)cc1 (centres undefined),1,-2,?,0,-4,21890*
COC(=O)Cc1c(C)c2ccc(OCC(=O)N3CCC(C)CC3)c(C)c2oc1=O,-4,i,-1,2,-3,4419
Cc1nc(NC(=S)NC(=O)c2ccccc2)sc1C(=O)N(C)C,1,0,1,-3,3,21936*
Cc1ccc(CNC(=O)CN2NS(=O)(=O)c3ccccc3C2=O)cc1,-3,0,0,4,1,4107
CCn1cc(C(=O)NCc2ccco2)c(=O)c2cc(S(=O)(=O)N3CCc4ccccc4C3)ccc21,-2,-2,-1,-2,-2,20784*
COCCOC(=O)C1=C(C)N=C2SCCC(=O)N2C1c1ccc(C(=O)OC)cc1 (centres undefined),-10,.,0,1,6,3273
CN(c1ccccc1C(=O)O)S(C)(=O)=O,4,2,4,-3,3,18576*
CCn1ncc(C2=NOC(C(=O)Nc3cc(OC)c(Cl)cc3OC)C2)c1C (centres undefined),1,i,2,-1,2,18923*
SMILES,BoNT F protease,BH1578 lux ind,BoNT-A LC inh2,Anthrax LF inh2,MazEF act,Bead autofluor
c1ccc(Cc2nn3c(COc4ccccc4)nnc3s2)cc1,-3,i,-3,-1,-2,24302*
Cc1ccc(C(=O)COC(=O)COc2ccccc2C)cc1,6,0,-2,0,-6,6252
CCNCc1ccc(OCc2cccs2)c(OCC)c1,-2,0,0,-4,1,3113
CSc1ccc(CN2CCN(S(=O)(=O)Cc3ccccc3)CC2)cc1,-165,i,-103,-28,-1,27972*
COC(=O)c1ccccc1N=Nc1c(C)noc1C,?,0,3,34*,8,3984
Cc1onc(-c2ccccc2Cl)c1C(=O)O/N=C(\N)c1ccccc1,-63,-1,-40,-8,6,16593*
CCN1CCN(C(c2cc3cccc(C)c3[nH]c2=O)c2nnnn2Cc2ccccc2)CC1 (centres undefined),-7,-1,0,1,13,4541
Cc1cccc(/C(N)=N/OC(=O)Cc2cccs2)c1,4,i,2,-2,-5,19950*
c1ccc(COc2ccc(-c3cc4nc(NCCCn5ccnc5)ccn4n3)cc2)cc1,-7,-1,0,-7,.,4934
CCOC(=O)c1c(-n2c(C)cc(C=C3C(=O)NC(=S)NC3=O)c2C)sc2c1CCCC2,29,i,36*,38*,-49,9156
CCCCc1cc(=O)oc2c(CN(C)C)c(O)c(Cl)cc12,-3,0,0,-2,-7,23705*
COc1cccc(C(O)c2nc(-c3ccc(OC)nc3)cs2)c1 (centres undefined),-6,2,0,13,.,3573
CCN(CC)c1ccc2cc(C(=O)Nc3ccccn3)c(=O)oc2c1,3,i,10,11,+,3169
COC(=O)c1cccc(COC(=O)CNC(=O)c2ccco2)c1,0,i,-3,-1,8,20436*
Cc1ccc(NC(=O)Cc2noc3ccccc23)cc1,8,-1,1,3,-2,5464
CC(C)=CC(=O)Nc1ccccc1Br,-5,-1,-4,-4,0,17220*
COC(=O)CSc1nnc(-c2ccc(OC)c(OC)c2)o1,-3,i,0,3,-2,4772
COc1ccc(S(=O)(=O)N2CCOC2CNC(=O)C(=O)NCCCN2CCCC2=O)cc1OC (centres undefined),-10,i,0,-9,2,2711
CCCCCc1cc(O)c2c(C)cc(=O)oc2c1,-7,i,-3,-1,5,23187*
CSCC[C@H](NC(=O)Nc1ccc(Oc2ccccc2)cc1)C(=O)O,0,0,0,-7,-9,4212
O=C(CN1CCCCC1)Nc1cccc(Oc2ccccc2)c1,-6,-3,-2,1,2,23011*
CS(=O)(=O)N(CC(=O)N1CCCC1)c1ccc2c(c1)OCCO2,4,0,5,1,2,21840*
CCn1c(SC(=O)NC2CCCCC2)nnc1-c1cccs1,-1,-6,-1,-3,2,16821*
